# According to PubChem BioAssay (NCATS):
# Values joined by “and” are separate entries in the source; they are usually repeats but may differ in a detail not shown here. Identical values can stand only once. Inconclusive results are not listed. Active and inactive are the calls of the source. Unless noted, calls come from the whole dose curve; as a rule, active = well fitted curve in the direction sought with a large enough effect; inconclusive = small, poorly fitted or top-dose-only effect, or another doubt; inactive = no such curve, though single readings can be large; an effect the other way counts as inactive or inconclusive.
# Assays:
# [1] = Quantitative High-Throughput drug screen in 47 multiple myeloma cell lines against the NCATS MIPE library collection: PE2_PLB cell viability assay (AID 1919869); note: nearly all actives have a fitted effect of over 35% in size; note: potency is the fitted concentration of half-maximal effect
# Method in brief: (§1)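 Inhibition of viability over 48 h was scored by ATP content (CellTiter-Glo) in 500-cell wells. Zero and full viability were defined by media-only and DMSO-only wells.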
# [2] = Quantitative High-Throughput drug screen in 47 multiple myeloma cell lines against the NCATS MIPE library collection: RPMI8226_ATCC cell viability assay (AID 1919871); note: nearly all actives have a fitted effect of over 30% in size; note: potency is the fitted concentration of half-maximal effect
# Method in brief: as §1
# [3] = Quantitative High-Throughput drug screen in 47 multiple myeloma cell lines against the NCATS MIPE library collection: OPM2_DSMZ cell viability assay (AID 1919872); note: nearly all actives have a fitted effect of over 30% in size; note: potency is the fitted concentration of half-maximal effect
# Method in brief: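 Inhibition of cell viability is measured here. Each line was plated at 500 cells per well, treated with MIPE 4.0 drugs, kept 48 hours at 37C, then assayed for ATP content by CellTiter-Glo luminescence.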
# [4] = qHTS drug screen for cell cycle checkpoint inhibitors in PARPi-resistant BRCA-mutant ovarian cancer cell lines. (AID 1963452; calls by dose curve); conditions: PEO1/OlaR viability, CellTiter-Glo luminescence, 96 h, stronger effect = lower value
# Method in brief: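 PEO1, PEO4 and PEO1/OlaR ovarian cancer cells, 600 per well, exposed 96 h at 37C to a dilution series. Viability read by CellTiter-Glo luminescence, normalized to DMSO and empty wells; activity summarized as Z-AUC.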
# [5] = qHTS for identification of novel therapeutic agents for treatment of microphthalmiaassociated transcription factor (MiT) renal cell carcinoma (RCC) (AID 1963991); conditions: CellTiter-Glo, 48 h, stronger effect = lower value
# Method in brief: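 Curves over 11 concentrations were fitted to CellTiter-Glo luminescence, scaled between empty wells (0%) and DMSO (100%) viability. Cells were UOK109, UOK124 and UOK145 TFE3-fusion RCC lines at 500/well, exposed 48 hours at 37 C.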
# [6] = qHTS profiling for inhibitors of Plasmodium falciparum proliferation (AID 504749); note: nearly all actives have a fitted effect of over 60% in size; note: potency is the fitted concentration of half-maximal effect;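 for activity, negative = inhibition: 0% = DMSO vehicle and full inhibition = artemisinin control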; conditions: P. falciparum in erythrocytes, SYBR Green DNA, 72 h
# Method in brief: (§2)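 Infected RBCs, 0.3% parasitemia/2.5% Hct final; cpd 72 h, 37 C, 5% CO2; lysis buffer with saponin/triton/SYBR Green I, o/n RT dark; FI 485/535; norm. to artemisinin (0.29 uM) and DMSO.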
# [7] = system: 3D7; test: as above; conditions: P. falciparum in erythrocytes, SYBR Green DNA, 72 h; series mostly up to 28.7 µM
# Method in brief: as §2
# [8] = system: 7G8; test: as above; conditions: P. falciparum in erythrocytes, SYBR Green DNA, 72 h; series mostly up to 28.7 µM
# Method in brief: as §2
# [9] = system: AA1029; test: as above; conditions: P. falciparum in erythrocytes, SYBR Green DNA, 72 h; series mostly up to 28.7 µM
# Method in brief: as §2
# [10] = system: AS120; test: as above; conditions: P. falciparum in erythrocytes, SYBR Green DNA, 72 h; series mostly up to 28.7 µM
# Method in brief: as §2
# [11] = system: ATS189; test: as above; conditions: P. falciparum in erythrocytes, SYBR Green DNA, 72 h; series mostly up to 28.7 µM
# Method in brief: as §2
# [12] = KB-8-5-11 P-gp reporter qHTS against the NCATS DSHEA and TCM libraries (AID 1919977); note: 0% is about no effect
# Method in brief: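 CellTiter-Glo luminescence measured viability after ~72 h exposure (37C, 5% CO2) of KB-8-5-11 cervical adenocarcinoma cells overexpressing P-gp. Colchicine was omitted during assay. Substances were tested as titrations.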
# [13] = measured here: PEO1 parental Z-AUC
# [14] = TFE3-RCC UOK109 viability, measured here: UOK109 Z-AUC
# [15] = TFE3-RCC viability, measured here: UOK124 Z-AUC
# [16] = TFE3-RCC viability, measured here: UOK145 Z-AUC
# [17] = at 28.7 µM (top of the series), parasite line A
# [18] = at 28.7 µM (top of the series), parasite line B
structure (smiles),measurement,setting,value
CNCC(O)c1ccc(O)cc1 (centres undefined),Potency,[1],inactive
same,Potency,[2],inactive
same,Potency,[3],inactive
same,Z-AUC,[4],-0.876 (inactive)
same,Z-AUC,[4]; [13],-0.301
same,Z-AUC,[4]; measured here: PEO4 Z-AUC,-0.927
same,z-score,[5]; [14],0.0605
same,z-score,[5]; [15],0.435
same,z-score,[5]; [16],-0.102
O=C(O)C(=O)c1cn(Cc2ccccc2)c2ccc(-c3ccc(OC(F)(F)F)cc3)cc12,Potency,[2],inactive
same,Potency,[3],inactive
same,Z-AUC,[4],-0.0319 (inactive)
same,Z-AUC,[4]; [13],0.702
same,Z-AUC,[4]; measured here: PEO4 Z-AUC,0.863
C[C@@H]1[C@@H](C(=O)C[C@H]2O[C@@H]3O[C@]4(C)CC[C@@H]5[C@H](C)CC[C@@H]([C@H]2C)[C@@]35OO4)O[C@@H]2O[C@]3(C)CC[C@H]4[C@H](C)CC[C@@H]1[C@@]24OO3,Potency,[1],0.264 µM (active)
same,Potency,[2],833 nM (active)
same,Potency,[3],372 nM (active)
CN(C)CCN(C)CCc1ccc(Cl)c(Cl)c1,Potency,[2],inactive
same,Potency,[3],inactive
same,Z-AUC,[4],1.45 (inactive)
same,Z-AUC,[4]; [13],1.36
same,Z-AUC,[4]; measured here: PEO4 Z-AUC,1.58
COc1ccc(C(=O)c2c(C)n(CCN3CCOCC3)c3ccccc23)cc1,Potency,[1],inactive
same,Potency,[2],inactive
same,Potency,[3],inactive
same,Z-AUC,[4],0.0561 (inactive)
same,Z-AUC,[4]; [13],-0.45
same,Z-AUC,[4]; measured here: PEO4 Z-AUC,-1.01
same,z-score,[5]; [14],0.603
same,z-score,[5]; [15],0.604
same,z-score,[5]; [16],0.655
same,"activity, negative = inhibition",[6]; [17],-0.832% (inactive)
same,"activity, negative = inhibition",[6]; [18],8.06% (inactive)
same,Potency,[7],inactive
same,Potency,[8],12.6 µM (active)
same,Potency,[9],inactive
same,Potency,[10],inactive
same,Potency,[11],inactive
COC[C@@H](NC(C)=O)C(=O)NCc1ccccc1,Potency,[2],inactive
same,Potency,[3],inactive
same,Z-AUC,[4],-0.757 (inactive)
same,Z-AUC,[4]; [13],0.116
same,Z-AUC,[4]; measured here: PEO4 Z-AUC,-0.684
same,z-score,[5]; [14],-0.0332
same,z-score,[5]; [15],0.828
same,z-score,[5]; [16],0.367
CNC(=O)c1ccc(N2C(=S)N(c3ccc(C#N)c(C(F)(F)F)c3)C(=O)C23CCC3)cc1F,Potency,[1],9.35 µM (active)
same,Potency,[2],inactive
same,Potency,[3],inactive
same,Z-AUC,[4],1.87 (inactive)
same,Z-AUC,[4]; [13],1.38
same,Z-AUC,[4]; measured here: PEO4 Z-AUC,1.39
Cn1c(CCCC(=O)O)nc2cc(N(CCCl)CCCl)ccc21,Potency,[1],8.33 µM (active)
same,Z-AUC,[4],2 (inactive)
same,Z-AUC,[4]; [13],1.56
same,Z-AUC,[4]; measured here: PEO4 Z-AUC,2.09
same,z-score,[5]; [14],1.39
same,z-score,[5]; [15],2.59
same,z-score,[5]; [16],0.899
same,"activity, negative = inhibition",[6]; [17],-26.2% (inactive)
same,"activity, negative = inhibition",[6]; [18],3.04% (inactive)
same,Potency,[7],inactive
same,Potency,[9],inactive
same,Potency,[10],inactive
same,Potency,[11],inactive
CN1CCN(C(=O)O[C@H]2c3nccnc3C(=O)N2c2ccc(Cl)cn2)CC1,Potency,[1],inactive
same,Potency,[2],inactive
same,Potency,[3],inactive
same,"activity, negative = inhibition",[6]; [17],-9.31% (inactive)
same,"activity, negative = inhibition",[6]; [18],-0.974% (inactive)
same,Potency,[7],inactive
same,Potency,[8],inactive
same,Potency,[9],inactive
same,Potency,[10],inactive
same,Potency,[11],inactive
C=C(C)[C@H]1Cc2c(ccc3c2O[C@@H]2COc4cc(OC)c(OC)cc4[C@@H]2C3=O)O1,Potency,[1],0.372 µM (active)
same,Potency,[3],4690 nM (active)
same,Z-AUC,[4],-1.61 (inactive)
same,Z-AUC,[4]; [13],-2.63
same,Z-AUC,[4]; measured here: PEO4 Z-AUC,-1.87
same,"activity, negative = inhibition",[6]; [17],-0.828% (inactive)
same,"activity, negative = inhibition",[6]; [18],-4.67% (inactive)
same,Potency,[7],inactive
same,Potency,[8],10 µM (active)
same,Potency,[9],inactive
same,Potency,[10],inactive
same,Potency,[11],inactive
NN=C(N)N,Z-AUC,[4],0.673 (inactive)
same,Z-AUC,[4]; [13],0.529
same,Z-AUC,[4]; measured here: PEO4 Z-AUC,0.584
same,"activity, negative = inhibition",[6]; [17],-1.43% (inactive)
same,"activity, negative = inhibition",[6]; [18],11.2% (inactive)
same,Potency,[7],inactive
same,Potency,[8],inactive
same,Potency,[9],inactive
same,Potency,[10],inactive
same,Potency,[11],inactive
C=C1C[C@@H]2[C@H](CC[C@]3(C)C(=O)CC[C@@H]23)[C@@]2(C)C=CC(=O)C=C12,Z-AUC,[4],1.28 (inactive)
same,Z-AUC,[4]; [13],0.968
same,Z-AUC,[4]; measured here: PEO4 Z-AUC,1.01
NCC(O)c1ccc(O)cc1 (centres undefined),"activity, negative = inhibition",[6]; [17],10.2% (inactive)
same,"activity, negative = inhibition",[6]; [18],3.73% (inactive)
same,Potency,[7],inactive
same,Potency,[8],inactive
same,Potency,[9],inactive
same,Potency,[10],inactive
same,Potency,[11],inactive
O=P1(NCCCl)OCCCN1CCCl (centres undefined),Potency,[3],inactive
same,Z-AUC,[4],0.293 (inactive)
same,Z-AUC,[4]; [13],-0.297
same,Z-AUC,[4]; measured here: PEO4 Z-AUC,-0.293
same,"activity, negative = inhibition","[6]; at 12.8 µM (top of the series), parasite line A",-2.67% (inactive)
same,"activity, negative = inhibition","[6]; at 12.8 µM (top of the series), parasite line B",0.405% (inactive)
same,Potency,[7],inactive
same,Potency,[8],inactive
same,Potency,[9],inactive
same,Potency,[10],inactive
same,Potency,[11],inactive
CC1OC(C)OC(C)O1 (centres undefined),"activity, negative = inhibition",[6]; [17],8.9% (inactive) and 17.9% (inactive)
same,"activity, negative = inhibition",[6]; [18],12.4% (inactive) and 13.9% (inactive)
same,Potency,[7],inactive
same,Potency,[8],inactive
same,Potency,[9],inactive
same,Potency,[10],inactive
same,Potency,[11],inactive
CC(C)=CC1C(C(=O)OCc2cccc(Oc3ccccc3)c2)C1(C)C (centres undefined),"activity, negative = inhibition",[6]; [17],-11.7% (inactive)
same,"activity, negative = inhibition",[6]; [18],-17.5% (inactive)
same,Potency,[7],inactive
same,Potency,[8],12.6 µM (active)
same,Potency,[9],inactive
same,Potency,[10],inactive
same,Potency,[11],inactive
CC(=O)Nc1cc([As](=O)(O)O)ccc1O,"activity, negative = inhibition",[6]; [17],-21% (inactive)
same,"activity, negative = inhibition",[6]; [18],-0.406% (inactive)
same,Potency,[7],inactive
same,Potency,[8],inactive
same,Potency,[9],inactive
same,Potency,[10],inactive
same,Potency,[11],inactive
O=c1c(O)c(-c2ccc(O)c(O)c2)oc2cc(O)cc(O)c12,outcome,[12],inactive
CCC(COC(=O)c1cc(OC)c(OC)c(OC)c1)(c1ccccc1)N(C)C (centres undefined),"activity, negative = inhibition",[6]; [17],-11.1% (inactive)
same,"activity, negative = inhibition",[6]; [18],-13.8% (inactive)
same,Potency,[7],inactive
same,Potency,[8],inactive
same,Potency,[9],inactive
same,Potency,[10],inactive
same,Potency,[11],inactive
COc1ccc2c(c1OC)CN1CCc3cc4c(cc3C1C2)OCO4 (centres undefined),Potency,[2],inactive
same,Potency,[3],inactive
same,z-score,[5]; [14],0.633
same,z-score,[5]; [15],0.605
same,z-score,[5]; [16],0.614
NCCc1cc(O)c(O)cc1O,"activity, negative = inhibition",[6]; [17],7.16% (inactive)
same,"activity, negative = inhibition",[6]; [18],11.4% (inactive)
same,Potency,[7],inactive
same,Potency,[8],inactive
same,Potency,[9],inactive
same,Potency,[10],inactive
same,Potency,[11],inactive
